Inconclusive results are not listed. Calls of active or inactive are those of the source. Calls follow the shape of the dose curve; as a rule, active = well fitted curve in the direction sought with a large enough effect; inconclusive = small, poorly fitted or top-dose-only effect, or another doubt; inactive = no such curve, though single readings can be large; an effect the other way counts as inactive or inconclusive.

Sequence of Pyruvate kinase PKM (Homo sapiens) (P14618 whole entry, looked up): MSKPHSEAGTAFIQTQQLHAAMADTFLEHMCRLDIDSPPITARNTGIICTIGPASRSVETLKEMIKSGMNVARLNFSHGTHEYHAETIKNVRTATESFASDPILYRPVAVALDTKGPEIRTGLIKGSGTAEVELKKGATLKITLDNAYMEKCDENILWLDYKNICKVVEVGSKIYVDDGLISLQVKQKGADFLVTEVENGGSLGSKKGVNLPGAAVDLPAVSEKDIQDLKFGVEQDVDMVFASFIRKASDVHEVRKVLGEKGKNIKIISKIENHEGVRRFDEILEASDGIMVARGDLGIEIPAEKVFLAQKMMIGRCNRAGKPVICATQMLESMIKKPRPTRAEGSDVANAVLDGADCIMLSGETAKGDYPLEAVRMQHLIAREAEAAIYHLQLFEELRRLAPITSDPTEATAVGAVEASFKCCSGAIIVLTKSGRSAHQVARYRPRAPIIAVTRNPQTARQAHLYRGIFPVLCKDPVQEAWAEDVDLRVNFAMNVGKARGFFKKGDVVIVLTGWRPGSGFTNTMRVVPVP

In the first assay the target is Alpha-galactosidase (Coffea arabica) (UniProt Q42656). As to the kind of experiment: Counterscreen for Glucocerebrosidase Inhibitors: qHTS Assay for Coffee Bean alpha-Galactosidase at pH 4.5 (AID 957).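 Also: plate controls were enzyme alone for no effect and no enzyme for full effect.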 Particulars: purified coffee bean alpha-galactosidase, fluorogenic substrate; series mostly up to 76.9 µM; activity change, negative = inhibition: at the top concentration. The essentials: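 Coffee bean enzyme (2 nM) with 80 uM 4-methylumbelliferyl alpha-D-galactopyranoside in 50 mM citric acid, 0.005% Tween-20, pH 4.5, 20 min at room temperature; compounds 0.7 nM–77 uM. Stopped at pH 10, fluorescence 365/440 nm; AC50 from Hill fits.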
Sequence of Alpha-galactosidase (Coffea arabica) (Q42656 whole entry, looked up): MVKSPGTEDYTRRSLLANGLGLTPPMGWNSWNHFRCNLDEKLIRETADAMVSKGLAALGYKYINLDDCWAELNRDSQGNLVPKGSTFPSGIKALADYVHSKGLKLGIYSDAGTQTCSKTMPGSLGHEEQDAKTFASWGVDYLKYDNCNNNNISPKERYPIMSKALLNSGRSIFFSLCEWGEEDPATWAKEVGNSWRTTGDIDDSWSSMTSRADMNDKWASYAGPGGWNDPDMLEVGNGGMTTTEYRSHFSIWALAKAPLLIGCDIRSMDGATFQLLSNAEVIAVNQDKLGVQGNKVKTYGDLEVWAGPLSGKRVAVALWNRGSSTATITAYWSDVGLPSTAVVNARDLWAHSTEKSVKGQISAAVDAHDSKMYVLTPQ
On the technique in general: Counterscreens check selectivity or assay interference.
For the compound `CCCN(CCC)C1Cc2cc(OC)c(OC)cc2C1`, the “activity change, negative = inhibition” value is 1.22% (inactive).
Turning to `O=[N+]([O-])c1cc(O)c(O)c([N+](=O)[O-])c1`, the “activity change, negative = inhibition” value is -4.66% (inactive).
With `COc1ccc2c(c1)/C(=C/c1cnc[nH]1)C(=O)N2`, the “activity change, negative = inhibition” value is -4.29% (inactive).
As for `CC(C)(C)c1cc(C=C(C#N)C#N)cc(C(C)(C)C)c1O`, the “activity change, negative = inhibition” value was -5.08% (inactive).
Same read-out and setting: to `C[C@@H]1[C@@H]2Cc3ccc(O)cc3[C@@]1(C)CCN2CC1CC1` belongs -1.06% (inactive); to `NC(=O)c1cc(N2CC2)c([N+](=O)[O-])cc1[N+](=O)[O-]`, -4.39% (inactive); to `CN1CCc2cc(O)cc3c2[C@H]1Cc1ccc(O)c(O)c1-3`, -1.09% (inactive).
Same read-out and setting: in the case of `NCCCP(=O)(O)O` it was -0.44% (inactive); in that of `CN(N=O)c1ccc(O)c(O)c1`, -5.29% (inactive).
Still for that read-out and setting: in the case of `CP(=O)(O)C1=CCNCC1` it was 1.48% (inactive); in that of `Clc1cc(I)cc(Cl)c1NC1=NCCN1`, 0.0261% (inactive); in that of `N#CCCN`, 1.4% (inactive).
For the compound `Cc1[nH]c2ccc(O)cc2c1CCN`, the “activity change, negative = inhibition” value is -3.33% (inactive).
For `CCCN(CCC)[C@@H]1CCc2cccc(O)c2C1`, the result was inactive.
For the compound `CCS(=O)(=O)Nc1cccc(C(=C2CCCCC2)c2cnc[nH]2)c1`, the “activity change, negative = inhibition” value is 1.54% (inactive).
On the same count and under the same terms, in the case of `c1ccc2c(N3CCNCC3)cccc2c1` it was -3.83% (inactive); in that of `CCCN1CCc2cc(O)cc3c2[C@H]1Cc1ccc(O)c(O)c1-3`, -0.806% (inactive); in that of `COc1ccc2[nH]cc(CCN)c2c1`, 2.85% (inactive).
In the case of `O=[N+]([O-])c1ccc2nc(N3CCNCC3)ccc2c1`, the “activity change, negative = inhibition” value was -2.67% (inactive).
On the same count and under the same terms, to `CC(=O)NBr` belongs -0.542% (inactive); to `O=C(O)c1cc[c]([Hg][Cl])cc1`, 2.41% (inactive); to `C[N+](C)(C)CCOC(=O)CBr`, -12.2% (inactive).
Turning to `CN(N=O)c1cc(O)ccc1O`, the “activity change, negative = inhibition” value is 1.69% (inactive).
Turning to `C[N+]1(C)CCC(OC(=O)C(c2ccccc2)c2ccccc2)CC1`, the “activity change, negative = inhibition” value is 0.611% (inactive).
For the compound `O=P(O)(O)C(Cl)(Cl)P(=O)(O)O`, the “activity change, negative = inhibition” value was -0.277% (inactive).
Consider `c1ccc2cc(CC3=NCCN3)ccc2c1`, for which the “activity change, negative = inhibition” value is 1.72% (inactive).
The same measure, in the same setting: in the case of `Cc1sc2ccccc2c1CC1=NCCN1` it was 0.185% (inactive); in that of `OCc1cnc[nH]1`, 1.5% (inactive); in that of `CCCn1c(C)c(C(=O)c2ccc3ccccc3c2)c2ccccc21`, -11.2% (inactive).
Turning to `c1ccc2c(c1)[I+]c1ccccc1-2`, the “activity change, negative = inhibition” value was 1.15% (inactive).

For a further assay, the target named is Pyruvate kinase PKM (Homo sapiens) (UniProt P14618). As to the kind of experiment: qHTS Assay for Inhibitors of Human Muscle Pyruvate Kinase (AID 958). To be noted: purified human PKM enzyme activity; series mostly up to 57.5 µM; activity change, negative = inhibition: at the top concentration. The essentials:
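Human PKM2 activity is measured as ATP generation, detected by luciferase-coupled luminescence. The enzyme (0.1 nM) acts on 0.5 mM PEP and 0.1 mM ADP for 1 h at ambient temperature; data are normalized to uninhibited and full-inhibition wells.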
On the technique in general: qHTS replaces the single test concentration by a dilution series.
Take `CN1CCc2cc(O)cc3c2[C@H]1Cc1ccc(O)c(O)c1-3`: the “activity change, negative = inhibition” value is 36.4% (inactive).
On to `CN(N=O)c1ccc(O)c(O)c1`, for which the “activity change, negative = inhibition” value was 47.3% (inactive).
Turning to `O=C(O)c1cc[c]([Hg][Cl])cc1`, the Potency was 2.51 µM (active).
For `CN(N=O)c1cc(O)ccc1O`, the “activity change, negative = inhibition” value was 22.7% (inactive).

The values above are taken from PubChem BioAssay (NCATS).
